USP1 inh – Inhibitors of USP1/UAF1: Primary Screen | Ubiquitin carboxyl-terminal hydrolase 1 (Homo sapiens), O94782 | recombinant USP1/UAF1, Ub-Rhodamine cleavage fluorescence | Potency, µM (doses to about 57.1 µM), most hits filed as inhibitors | hit rate 0.23% among 390,000 | AID 743255, 2014; active means well fitted inhibition curve with a large enough effect; inconclusive means small, poorly fitted or top-dose-only effect; inactive means no such curve, though single readings can be large or run the other way; further: nearly all actives have a fitted effect of over 60% in size
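High-throughput fluorogenic screen: 1nM USP1/UAF1 complex, Ub-Rho substrate 150nM final, 50mM HEPES pH 7.8 with 0.5mM EDTA, 0.1 mg/ml BSA, 1mM TCEP and 0.01% Tween-20.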
TRHR ag – qHTS for Small Molecule Agonists and Allosteric Enhancers of Human TRH Receptor: Primary Screen for Agonists | TRHR cells, calcium flux fluo-8, FDSS agonist mode | activation, % at 2 µM | hit rate 0.18% among 360,000 | AID 493084, 2011
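Agonist-mode FDSS calcium read (Ex 480/Em 530, 1 s cycles) in 1536-well TRHR cells with fluo-8 dye, after 10-cycle baseline and 23 nL compound addition; TRH at EC20 (10 nM final) added afterwards for the enhancer phase.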
D1 potentiator – Potentiators of Human D1 Dopamine Receptor: qHTS; AID 504651, 2011; hit rate 0.036% among 360,000; potentiation, % at 10 µM; D(1A) dopamine receptor (Homo sapiens), P21728; HEK293 TREx D1 cells, calcium flux, dopamine EC20 potentiation; in the data active means potentiation above about 30%
Target sequence (P21728 whole entry, looked up): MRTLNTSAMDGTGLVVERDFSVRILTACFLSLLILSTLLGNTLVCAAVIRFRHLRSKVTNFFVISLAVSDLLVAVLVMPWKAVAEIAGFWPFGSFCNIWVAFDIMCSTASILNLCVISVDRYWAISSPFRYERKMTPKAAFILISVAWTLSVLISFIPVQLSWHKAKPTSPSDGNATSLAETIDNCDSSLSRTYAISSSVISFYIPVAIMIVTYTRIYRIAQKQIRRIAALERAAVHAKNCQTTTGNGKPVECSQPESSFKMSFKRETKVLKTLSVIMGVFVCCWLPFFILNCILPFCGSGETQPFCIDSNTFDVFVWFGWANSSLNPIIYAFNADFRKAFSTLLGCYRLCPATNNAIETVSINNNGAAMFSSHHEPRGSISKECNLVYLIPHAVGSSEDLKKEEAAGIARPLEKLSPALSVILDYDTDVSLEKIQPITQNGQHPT
D1 antag – Antagonist of Human D 1 Dopamine Receptor: qHTS; D(1A) dopamine receptor (Homo sapiens), P21728; activity change, negative = inhibition, % at 10 µM; HEK293 TREx D1 cells, calcium flux, dopamine EC80; stronger effect = lower value; hit rate 3.2% among 360,000; in the data active means activity change below about -30%
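Kinetic fluorescence of a calcium dye serves as the read-out. D1-expressing Hek293 Trex cells, induced overnight at 30 C, are exposed to compound for 180 s before an EC80 dopamine addition, then read 180 s further.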
TRHR PAM – qHTS for Small Molecule Agonists and Allosteric Enhancers of Human TRH Receptor: Primary Screen for Enhancers. TRHR cells, fluo-8 calcium fluorescence, EC20 TRH enhancement. hit rate 0.66% among 360,000. Thyrotropin-releasing hormone receptor (Homo sapiens), P34981. AID 493056, 2011. enhancement, % at 2 µM; in the data active means enhancement above about 30%
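Enhancer read-out: after compound pinning and an initial kinetic agonist-mode read, an EC20 of TRH (10 nM final) was injected and fluo-8 calcium signal (Ex 480/Em 530) followed at 1 s/cycle for 100 cycles in TRHR-expressing cells.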
D1 agonist – Allosteric Agonists of the Human D1 Dopamine Receptor: qHTS. D(1A) dopamine receptor (Homo sapiens), P21728. HEK293 T-REx D1 cells, calcium flux, agonist mode. activation, % at 2 µM. hit rate 1% among 360,000. AID 504660, 2011
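Tetracycline-induced HEK293 TREx D1 cells, force-coupled to calcium signalling, were dye-loaded with a no-wash calcium kit. Compound was pin-added after a 10 s baseline. Fluorescence was read kinetically at 1 cycle/s for 180 s, with calcium rises flagged as agonism.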
Hits are given with their value; n = inactive; u = inconclusive; x = no result shown. The list is not random: actives were taken first. Their share in the collection is about 4.4%. Unless noted, no stated cut-off is given here; in the data, active means activation above about 30%; inactive means the rest.

SMILES	USP1 inh	TRHR ag	D1 potentiator	D1 antag	TRHR PAM	D1 agonist
Cc1cc2nn(-c3ccc(F)cc3)nc2cc1N	n	n	n	n	32	n
CCc1ccc(CNC(=O)Cc2c(C(=O)O)c(C)cn2C)cc1	n	n	n	n	n	n
CCn1cc(C(=O)OCC(=O)Nc2cc(OC)cc(OC)c2)c(=O)c2ccc(C)nc21	n	n	n	n	n	n
FC(F)(F)c1nnc(Nc2ccc(Cl)cc2)s1	n	n	n	-30	n	n
CCCn1c(CCC(=O)Nc2cc(C(=O)OC)cc(C(=O)OC)c2)nc2cccnc21	n	n	n	n	n	n
O=C(CO/N=C/c1ccc(OC(F)F)cc1)NCc1cccs1	n	n	n	n	n	n
COc1ccc(/C=N/NC(=O)c2nc(-c3ccccc3)n(-c3ccccc3)n2)cc1	n	n	n	n	n	n
Brc1ccccc1C1CC(c2ccccc2)=Nc2ccccc2N1 (configuration not stated)	u	n	n	n	n	n
CCOC(=O)c1sc(=S)[nH]c1C	n	x	x	x	x	x
CCOc1ccccc1NC(=O)CC1C(=O)NCCN1C(=O)c1ccc(F)cc1 (configuration not stated)	n	n	n	n	n	n
CN(C)S(=O)(=O)N1CCN(c2cc(Cl)ccc2Cl)CC1	n	n	n	n	35	40
O=C(NCCCN1CCN(c2ccccc2F)CC1)C1CCCN(S(=O)(=O)c2cnc[nH]2)C1 (configuration not stated)	n	n	n	-53	n	n
O=C(O)c1ccccc1OCCOCCOc1ccccc1C(=O)O	n	n	n	n	n	n
COc1ccccc1N1CCN(C2CCCCC2NS(=O)(=O)c2ccc(Cl)cc2)CC1 (configuration not stated)	n	46	n	n	n	n
Cc1cc(=O)n2nc(N3CCCC(C(=O)Nc4ccc(C)c(C)c4)C3)sc2n1 (configuration not stated)	n	n	n	-59.3	n	n
Cc1ccccc1OCC(=O)NNC(=O)Nc1ccc(Cl)cc1	n	n	n	n	n	n
CC(=O)N1CCCc2cc(S(=O)(=O)N(C)CC(=O)Nc3ccc(Cl)cc3C)ccc21	u	n	n	n	n	n
CC(C)c1ccc(CNc2c([N+](=O)[O-])c(=O)oc3ccccc23)cc1	n	n	n	-34	n	n
CCOC(=O)C(C)On1c(-c2ccccc2)nc2ccc([N+](=O)[O-])cc21 (configuration not stated)	n	n	n	n	n	n
COc1ccc(N(Cc2ccccc2)C(=O)c2nc(S(C)(=O)=O)ncc2Cl)cc1	n	n	n	n	n	n
COc1cc(OC)c(OC)cc1/C=C/c1nc2cc3ccccc3cc2c(=O)n1-c1ccc(F)cc1F	n	n	n	n	n	42
Clc1ccc(-c2c(C3=NCCCN3)nnn2-c2ccc(Cl)cc2)cc1	n	n	n	-38.9	n	n
N#C/C(=C(/O)c1ccc(F)cc1)c1nc2ccccc2s1	n	n	n	n	n	n
O=C(NCc1ccccc1)c1onc(CSc2ccccc2)c1C(=O)NCC1CC1	n	n	n	-50.7	n	45.7
CCN1CCN(c2c(S(=O)(=O)c3ccc(OC)cc3)cnc3cc(OC)c(OC)cc23)CC1	n	n	n	-40	n	n
SMILES	USP1 inh	TRHR ag	D1 potentiator	D1 antag	TRHR PAM	D1 agonist
Cc1ccc(NC(=O)Nc2ccc(F)c(Cl)c2)cc1	n	n	n	x	n	n
O=C(Nc1ccc(SC(F)F)cc1)c1ccccc1F	n	n	n	n	n	n
CCO[C@H]1OC(C(=O)NCc2ccccc2)=C[C@@H](C)[C@@H]1CCCO	n	n	n	n	n	n
COc1ccc(-c2noc(-c3ccc(N4CCCC4)c([N+](=O)[O-])c3)n2)cc1OC	n	n	n	-38	n	n
CCOc1ccc(-n2c(SCc3ccc(C(=O)OC)o3)nc3c([nH]c4ccccc43)c2=O)cc1	n	n	n	n	n	n
C/C(=N\NC(=O)c1cc(-c2ccc(Br)s2)[nH]n1)c1ccncc1	n	n	n	n	n	n
CC(=O)c1c(C)[nH]c(C(=O)NCc2ccccc2Cl)c1C	n	n	n	n	34	n
Cc1ccc(Cl)c(OCCN2CCCC(C)C2)c1 (configuration not stated)	n	n	n	-71	n	n
COc1ccc(CNC(=O)c2cc(=O)c3cc(C)ccc3o2)cc1	n	n	n	-36.2	n	n
O=C(O)c1ccc(S(=O)(=O)N[C@@H](Cc2ccc(O)cc2)C(=O)O)cc1	x	n	n	n	n	n
O=S(=O)(c1ccccc1)c1nc(-c2cccs2)oc1SCc1ccccc1F	n	n	n	n	n	n
CC(=O)c1ccc(NC(=O)C(C)NCc2ccccc2Cl)cc1 (configuration not stated)	n	n	n	-35.8	n	n
O=[N+]([O-])c1cccc(NC(=S)NCCc2ccccc2)c1	n	n	n	n	n	43
O=C(CSc1c2c(nc3cc(Cl)ccc13)CCCC2)N1CCN(c2ccccc2F)CC1	n	n	n	n	n	n
COc1cccc(C(=O)NCC(=O)OCc2cc(=O)n3nc(C)sc3n2)c1	n	n	n	n	n	n
CCOC(=O)c1ccc(NC(=O)N2CCc3ccccc3C2)cc1	n	n	n	-38.7	n	n
CC1Nc2ccccc2C(=O)N1NS(C)(=O)=O (configuration not stated)	n	n	n	n	33	n
COC(=O)c1cc(Cl)cc(Cl)c1OS(=O)(=O)N(C)C	n	n	n	-30	n	n
Cc1ccccc1N(C(=O)c1snc(C(N)=O)c1N)C(C(=O)NCC1CCCO1)c1ccc(F)cc1 (configuration not stated)	n	n	n	n	40	n
COC(=O)[C@@H](N)Cc1ccc(O)c(O)c1	n	n	n	-53	n	n
C/C(=N/NC(=O)c1cc(-c2ccc(Br)s2)[nH]n1)c1ccco1	u	n	n	-46	n	n
CCCCOC(=O)c1cccc(NC(=O)/C=C/c2ccccc2Cl)c1	n	n	n	n	n	n
Cc1nn2c(-c3cccnc3)ccnc2c1-c1ccccc1	n	n	n	-44	n	n
Oc1ccc2ccccc2c1C=Nc1ccc(N2CCOCC2)cc1	u	n	n	n	n	52
O=C(CCCSc1nc2ccccc2[nH]1)Nc1nnc(C2CC2)s1	n	n	n	-36.3	n	n
Cc1ccccc1NC(=S)NCCc1ccc(S(N)(=O)=O)cc1	n	n	n	n	n	n
O=C(NCCCN1CCCC1=O)c1cccc(Oc2ccccc2)c1	n	n	n	n	n	n

Compound activity (PubChem)
